Screening data from PubChem.
A selection follows.
aSyn UTR act – Activators working through SNCA 5'UTR binding (MLPCN); AID 1814; alpha-synuclein 5'UTR reporter, activators screen; 300,000 compounds, 7.1% hits; activity score, % (tested at 7.5 µM), hits read low; in the data active means activity score below about -60%
Of the large screens only hits and unclear results are named; the others gave an inactive call.

CN(C#N)c1nc(Cl)nc(Nc2cccc(Cl)c2)n1	aSyn UTR act -66
O=C(c1cc2c(s1)-c1ccccc1OC2)N1CCCC1	aSyn UTR act -104.6
COc1ccc(C(=O)Nc2ccc(SC(F)F)cc2)cc1	aSyn UTR act -159.6
O=C(c1cc(-c2ccc3c(c2)OCO3)on1)N1CCCCC1	none
CCc1nnc(NC(=O)c2cc(C)oc2C)s1	aSyn UTR act -88
C=CCNc1nc(-c2ccc3c(c2)OCCO3)cs1	aSyn UTR act -134
Cn1c(NC(=O)/C=C\c2ccccc2)cc(=O)n(C)c1=O	aSyn UTR act -137
CC(=O)NC(=S)Nc1ccc(NC(=O)COc2ccc(Cl)cc2Cl)cc1	aSyn UTR act -62
COc1cc(CNCc2ccccn2)ccc1OCc1ccc(Cl)c(Cl)c1	aSyn UTR act -114
COc1ccccc1NC(=O)C1=C(C)NC(=O)NC1c1ccccc1[N+](=O)[O-] (stereo unspecified)	aSyn UTR act -98
CC(=O)NCCc1nc2cc(NC(=O)COc3cccc(C)c3)ccc2n1C	aSyn UTR act -62
COC(=O)c1ccc(NN=Nc2ccc(C)cc2)cc1	aSyn UTR act -173.1
Cc1ccc(-c2cc(=O)c3ccccc3[nH]2)cc1	aSyn UTR act -77.0
COc1ccc(/C(N)=N/OC(=O)c2ccco2)cc1OC	aSyn UTR act -142
COc1ccc(NC(=O)Nc2nccs2)cc1	aSyn UTR act -94
COc1ccc(NC(=O)c2ccc(Br)o2)c([N+](=O)[O-])c1	aSyn UTR act -109
O=C(Nc1cccc2ncccc12)c1ccc(-c2ccc(Br)cc2)o1	aSyn UTR act -79.2
O=C(COc1ccccc1)Nc1nnc(C23CC4CC(CC(C4)C2)C3)s1	aSyn UTR act -75
COc1cccc(N=c2oc3ccccc3cc2-c2nc3ccccc3[nH]2)c1	aSyn UTR act -80
COCCNC(=O)/C(C#N)=C/c1ccc(OCc2ccccc2)cc1	aSyn UTR act -141
Nc1ccc2nc(SCC(=O)c3ccccc3)sc2c1	aSyn UTR act -75
c1cnc(SCCOc2ccc3c(c2)CCC3)nc1	aSyn UTR act -111
CCOC(=O)c1cc(C)n(CCc2ccccc2)c1C	aSyn UTR act -69
CC(=O)c1c(C)[nH]c(C(=O)Nc2cccc(C(F)(F)F)c2)c1C	aSyn UTR act -100
CCOC(=O)CSc1nc2ccc(N3CCOCC3)cc2c(=O)n1Cc1ccc2c(c1)OCO2	aSyn UTR act -81.9
CCOC(=O)c1sc(Nc2nc(C)cc(C)n2)nc1C	none
Cc1ccc(NC(=O)c2cncc(Br)c2)cc1S(=O)(=O)N(C)C	aSyn UTR act -127
CCOc1ccc(N/C(C)=C\C(=O)c2ccc3c(c2)OCCO3)cc1	aSyn UTR act -133
CSc1cccc(NC(=O)c2cccc3cccnc23)c1	aSyn UTR act -134
COc1ccc(C(=O)Nc2ccccc2C(=O)N/N=C/c2cccc3ccccc23)cc1	aSyn UTR act -169.1
Cc1ccccc1NC(=O)c1cc2ccccn2n1	aSyn UTR act -108.6
Cc1ccc2c(COC(=O)c3ccccc3Br)cc(=O)oc2c1	aSyn UTR act -179
COc1ccccc1N=Cc1c(C)c(C#N)c2[nH]c3ccccc3n2c1=O	aSyn UTR act -90
Cn1c(=O)n(C)c2cc(NC(=O)c3cc4ccccc4o3)ccc21	aSyn UTR act -146
CNC(=O)c1ccc(NC(=O)Nc2ccccc2)cc1	aSyn UTR act -71.1
O=C(Nc1ccc(C2SCCS2)cc1)c1ccccc1	aSyn UTR act -88.3
Cc1cccc(NC(=O)c2cc3c(s2)-c2c(C)cccc2OC3)n1	aSyn UTR act -143.5
O=C(NC(=S)Nc1ccc(Cl)cn1)C12CC3CC(CC(C3)C1)C2	aSyn UTR act -162.2
CCN1CCN(c2cc(C)c3cc(NC(=O)c4ccc(C)c(C)c4)ccc3n2)CC1	none
O=C(COC(=O)c1cc(Cl)ccc1O)c1ccc2c(c1)OCO2	aSyn UTR act -122
Nc1ccc2oc(CCc3ccccc3)nc2c1	aSyn UTR act -118
Cc1cccc(OCc2nc3ccccc3n2C)c1	aSyn UTR act -140
COc1ccc(-c2csc(-n3cccn3)n2)cc1	aSyn UTR act -153.3
Cc1cccc2c1-c1sc(C(=O)NCCCN3CCCC(C)C3)cc1CO2 (stereo unspecified)	none
COc1ccc(OC)c(-c2cc(C3CCN(c4cc(Cl)nc(N)n4)CC3)[nH]n2)c1	none
c1cc2c(cc1-c1csc(NNC3=NCCCCC3)n1)OCCO2	aSyn UTR act -70
O=[N+]([O-])c1cc(O)c2ncccc2c1	none
O=C(c1cc(-c2ccc(F)cc2)on1)N1CCCc2ccccc21	aSyn UTR act -62.1
Cc1csc(NC(=O)c2ccc(Cl)nc2)n1	aSyn UTR act -93
Cc1ccc2c(CC(=O)Nc3ccc(N4CCN(C)CC4)cc3C)coc2c1	aSyn UTR act -67.6
Cc1cc(-c2sccc2Br)nc(-n2cccc2)n1	aSyn UTR act -86.8
Fc1ccc(-n2nnc(-c3cnc4ccccc4c3)n2)cc1	none
CCCCc1ccc(NC(=S)Nc2ccc(Cl)c(S(=O)(=O)N(C)C)c2)cc1	aSyn UTR act -68.0
CSc1ccc(/C=N/n2c(C)cc(C)cc2=O)cc1	aSyn UTR act -127
N#Cc1c(/N=C/c2cccs2)sc2c1CCCCC2	aSyn UTR act -186
CC1N/C(=C\C(=O)c2ccccc2)N(O)C1(C)C (stereo unspecified)	aSyn UTR act -124.0
Cc1cc(C(=O)CSc2nnc(N)s2)c(C)n1Cc1cccs1	none
CCc1cccc(NC(=O)Nc2cccs2)c1	aSyn UTR act -243
c1ccc(CCNc2nc(-c3cccnc3)cs2)cc1	aSyn UTR act -129.3
Cc1[nH]n(-c2nc(-c3ccc(Cl)cc3)cs2)c(=O)c1N=Nc1ccc(O)cc1	aSyn UTR act -118
CCC(=O)N1N=C(c2ccc(NS(C)(=O)=O)cc2)CC1c1ccc(N(C)C)cc1 (stereo unspecified)	aSyn UTR act -101.9
Cc1cc(C(=O)N/N=C/c2c(C)nn(-c3ccccc3)c2C)c(C)o1	aSyn UTR act -69.2
c1ccc2[nH]c(SCc3ccc(-c4nnco4)cc3)nc2c1	aSyn UTR act -141.8
O=C(NC1CCCCC1)c1ccc2c(c1)OCCO2	aSyn UTR act -82
CCOC(=O)C1=C(CSc2nc(-c3ccccc3)ccc2C#N)OC(N)=C(C#N)C1c1ccccc1 (stereo unspecified)	aSyn UTR act -103
O=C(Oc1ccc(-c2nccc(-c3ccccn3)n2)cc1)c1cccc(C(F)(F)F)c1	aSyn UTR act -139.9
Cc1ccc(Cn2cc(-c3ccccc3)nn2)cc1	aSyn UTR act -124
Cc1cc2sc3nc(=O)n(-c4ccccc4)c(=O)n3c2cc1C	aSyn UTR act -160
O=C(CSc1n[nH]c(-c2ccccn2)n1)Nc1cccc(Cl)c1	none
C/C(=N\NC(=O)c1cc(-c2cccnc2)nc2ccccc12)c1ccccc1O	none
Nc1ccccc1SC1CC(=O)N(c2ccc3c(c2)OCCO3)C1=O (stereo unspecified)	aSyn UTR act -78
Cc1ccc2oc(C(=O)N3CCCCCC3)c(C)c2c1	aSyn UTR act -77.8
Cc1cc(C(=O)COc2cccnc2[N+](=O)[O-])c(C)n1-c1ccccc1F	none
Cc1ccc(NC(=O)Nc2ncnc3nc[nH]c23)cc1	aSyn UTR act -106.2
COc1ccc(-c2cc(-c3cc(OC)ccc3O)[nH]n2)cc1	aSyn UTR act -199
COc1ccc2nc(NC(=O)C3CCCO3)sc2c1 (stereo unspecified)	aSyn UTR act -87
CC(C)(C)NC(=O)CSc1nc(-c2ccc(F)cc2)cs1	aSyn UTR act -180.8
